Assay results from PubChem BioAssay AID1159580 (chemical genetic matrix, 2015).
In all, about 5,500 compounds went through this assay and about 2,000 (36%) were called active. Another 18% or so got no clear call; they are omitted. Rule as the data show it: active = normalized growth mostly below about 0.91 (no sharp cut-off); inconclusive = no clear call, values can overlap the other calls; inactive = mostly above about 0.92. The list shows a part of the results.

Assay: chemical genetic growth profiling, strain panel (AID 1159580);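 also: tested at 20 µM; growth read once vehicle control cultures reached saturation at 30 °C; 1 = growth at the plate median or of vehicle wells; lower values mean less growth of the strain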
Conditions: growth OD

Measured: normalized growth

CC(=O)Oc1ccc(C(c2ccc(OC(C)=O)cc2)c2ccccn2)cc1
inactive: S. cerevisiae deletion strains, locus YJR075W, strain HOC1, stronger effect = lower value 0.978 | S. cerevisiae deletion strains, locus YKL009W, strain mrt4, stronger effect = lower value 0.985 | S. cerevisiae deletion strains, locus YKL068W, stronger effect = lower value 1 | S. cerevisiae deletion strains, locus YKL085W, strain MDH1 (second series), stronger effect = lower value 0.986 | S. cerevisiae deletion strains, locus YKL085W, strain MDH1, stronger effect = lower value 0.986 | S. cerevisiae deletion strains, locus YKL160W, strain elf1, stronger effect = lower value 1.03 | S. cerevisiae deletion strains, locus YKL190W, strain CNB1, stronger effect = lower value 0.989 | S. cerevisiae deletion strains, locus YKR001C, strain vps1, stronger effect = lower value 0.984 | S. cerevisiae deletion strains, locus YKR026C, strain gcn3, stronger effect = lower value 1.01 | S. cerevisiae deletion strains, locus YKR091W, strain srl3, stronger effect = lower value 1.02 | S. cerevisiae deletion strains, locus YLL001W, strain dnm1, stronger effect = lower value 1.01 | S. cerevisiae deletion strains, locus YLL026W, stronger effect = lower value 1.02 | S. cerevisiae deletion strains, locus YLL041C, strain sdh2, stronger effect = lower value 1.03 | S. cerevisiae deletion strains, locus YLR027C, strain aat2, stronger effect = lower value 1.02 | S. cerevisiae deletion strains, locus YLR039C, strain RIC1, stronger effect = lower value 0.986 | S. cerevisiae deletion strains, locus YLR058C, strain SHM2, stronger effect = lower value 0.984 | S. cerevisiae deletion strains, locus YLR102C, strain apc9, stronger effect = lower value 0.995 | S. cerevisiae deletion strains, locus YLR113W, strain HOG1, stronger effect = lower value 0.953 | S. cerevisiae deletion strains, locus YLR221C, strain rsa3, stronger effect = lower value 1.02 | S. cerevisiae deletion strains, locus YLR258W, strain gsy2, stronger effect = lower value 1.03 | S. cerevisiae deletion strains, locus YLR262C, strain YPT6 (second series), stronger effect = lower value 1.01 | S. cerevisiae deletion strains, locus YLR262C, strain YPT6, stronger effect = lower value 0.969 | S. cerevisiae deletion strains, locus YLR268W, strain sec22, stronger effect = lower value 0.992 | S. cerevisiae deletion strains, locus YLR320W, strain mms22, stronger effect = lower value 1 | S. cerevisiae deletion strains, locus YLR330W, strain CHS5, stronger effect = lower value 0.988 | S. cerevisiae deletion strains, locus YLR342W, strain FKS1 (second series), stronger effect = lower value 1.02 | S. cerevisiae deletion strains, locus YLR342W, strain FKS1, stronger effect = lower value 1.01 | S. cerevisiae deletion strains, locus YLR357W, strain rsc2, stronger effect = lower value 1.08 | S. cerevisiae deletion strains, locus YLR370C, strain arc18, stronger effect = lower value 1.03 | S. cerevisiae deletion strains, locus YLR371W, strain rom2, stronger effect = lower value 0.983 | S. cerevisiae deletion strains, locus YLR384C, strain iki3, stronger effect = lower value 1.02 | S. cerevisiae deletion strains, locus YLR418C, strain cdc73, stronger effect = lower value 0.999 | S. cerevisiae deletion strains, locus YML016C, strain PPZ1, stronger effect = lower value 0.981 | S. cerevisiae deletion strains, locus YML032C, strain rad52, stronger effect = lower value 0.998 | S. cerevisiae deletion strains, locus YML120C, strain ndi1, stronger effect = lower value 1 | S. cerevisiae deletion strains, locus YML124C, strain tub3, stronger effect = lower value 0.992 | S. cerevisiae deletion strains, locus YMR058W, strain fet3, stronger effect = lower value 1.01 | S. cerevisiae deletion strains, locus YMR078C, strain ctf18, stronger effect = lower value 0.985 | S. cerevisiae deletion strains, locus YMR125W, strain sto1, stronger effect = lower value 1.02 | S. cerevisiae deletion strains, locus YMR129W, stronger effect = lower value 1.02 | S. cerevisiae deletion strains, locus YMR205C, strain PFK2, stronger effect = lower value 0.985 | S. cerevisiae deletion strains, locus YMR223W, strain ubp8, stronger effect = lower value 0.987 | S. cerevisiae deletion strains, locus YMR231W, strain pep5, stronger effect = lower value 1.02 | S. cerevisiae deletion strains, locus YMR263W, strain SAP30, stronger effect = lower value 0.963 | S. cerevisiae deletion strains, locus YMR307W, strain GAS1, stronger effect = lower value 0.934 | S. cerevisiae deletion strains, locus YNL067W, strain RPL9B, stronger effect = lower value 0.965 | S. cerevisiae deletion strains, locus YNL071W, strain lat1, stronger effect = lower value 1.01 | S. cerevisiae deletion strains, locus YNL183C, strain NPR1, stronger effect = lower value 0.928 | S. cerevisiae deletion strains, locus YNL209W, strain ssb2, stronger effect = lower value 1 | S. cerevisiae deletion strains, locus YNL233W, strain BNI4, stronger effect = lower value 0.971 | S. cerevisiae deletion strains, locus YNL248C, strain rpa49, stronger effect = lower value 1.03 | S. cerevisiae deletion strains, locus YNL250W, strain rad50, stronger effect = lower value 0.98 | S. cerevisiae deletion strains, locus YNL271C, strain bni1, stronger effect = lower value 0.985 | S. cerevisiae deletion strains, locus YNL298W, strain CLA4, stronger effect = lower value 0.989 | S. cerevisiae deletion strains, locus YNL307C, strain MCK1, stronger effect = lower value 0.989 | S. cerevisiae deletion strains, locus YNL322C, strain KRE1 (second series), stronger effect = lower value 1.01 | S. cerevisiae deletion strains, locus YNL322C, strain KRE1, stronger effect = lower value 1 | S. cerevisiae deletion strains, locus YNR049C, strain mso1, stronger effect = lower value 1.01 | S. cerevisiae deletion strains, locus YNR052C, strain pop2, stronger effect = lower value 0.997 | S. cerevisiae deletion strains, locus YOL012C, strain htz1 1.18 | S. cerevisiae deletion strains, locus YOL147C, strain pex11, stronger effect = lower value 0.979 | S. cerevisiae deletion strains, locus YOR001W, strain rrp6, stronger effect = lower value 0.973 | S. cerevisiae deletion strains, locus YOR061W, strain CKA2, stronger effect = lower value 0.995 | S. cerevisiae deletion strains, locus YOR069W, strain VPS5, stronger effect = lower value 0.989 | S. cerevisiae deletion strains, locus YOR070C, strain gyp1, stronger effect = lower value 1 | S. cerevisiae deletion strains, locus YOR080W, strain dia2, stronger effect = lower value 1.02 | S. cerevisiae deletion strains, locus YOR083W, strain WHI5, stronger effect = lower value 1.02 | S. cerevisiae deletion strains, locus YOR106W, strain vam3, stronger effect = lower value 1.05 | S. cerevisiae deletion strains, locus YOR136W, strain idh2, stronger effect = lower value 0.975 | S. cerevisiae deletion strains, locus YOR144C, strain elg1, stronger effect = lower value 0.984 | S. cerevisiae deletion strains, locus YOR184W, strain ser1, stronger effect = lower value 1.01 | S. cerevisiae deletion strains, locus YOR231W, strain MKK1, stronger effect = lower value 0.974 | S. cerevisiae deletion strains, locus YOR265W, strain rbl2, stronger effect = lower value 1 | S. cerevisiae deletion strains, locus YOR270C, strain vph1, stronger effect = lower value 1.02 | S. cerevisiae deletion strains, locus YOR290C, strain snf2, stronger effect = lower value 1.04 | S. cerevisiae deletion strains, locus YOR316C, strain cot1, stronger effect = lower value 0.984 | S. cerevisiae deletion strains, locus YPL051W, strain arl3, stronger effect = lower value 1.01 | S. cerevisiae deletion strains, locus YPL078C, strain atp4, stronger effect = lower value 1.01 | S. cerevisiae deletion strains, locus YPL106C, strain sse1, stronger effect = lower value 1.03 | S. cerevisiae deletion strains, locus YPL240C, strain hsp82, stronger effect = lower value 1.02 | S. cerevisiae deletion strains, locus YPL241C, strain CIN2, stronger effect = lower value 0.996 | S. cerevisiae deletion strains, locus YPL256C, strain CLN2, stronger effect = lower value 1 | S. cerevisiae deletion strains, locus YPR119W, strain clb2, stronger effect = lower value 0.996 | S. cerevisiae deletion strains, locus YPR141C, strain kar3, stronger effect = lower value 0.974 | S. cerevisiae deletion strains, locus YPR163C, strain tif3, stronger effect = lower value 0.996 | S. cerevisiae deletion strains, locus YPR167C, strain met16, stronger effect = lower value 0.989 | S. cerevisiae deletion strains, strain wtn01, stronger effect = lower value 1.01 | S. cerevisiae strains, strain wild type, stronger effect = lower value 1
